# tim23-1 inh: inhibits growth of tim23-1 mutant yeast; S. cerevisiae tim23-1 growth, BacTiter-Glo luminescence, 24 h; inhibition, % at 20 µM; AID 463212; 330,000 compounds, 1.3% hits;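 active = growth inhibition of the mutant yeast at or above 50%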;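 note: temperature-sensitive mutant grown at 25 °C; plate controls were DMSO-treated mutant yeast for no effect and medium wells lacking yeast for full effect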
# TIM10 inh: TIM10 yeast growth inhibition; AID 463195; inhibition, % at 10 µM; S. cerevisiae TIM10 strain growth, BacTiter-Glo luminescence, 24 h; 330,000 compounds, 1.4% hits;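 active = inhibition of 40% or more at the single tested concentration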;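 note: wild-type TIM10 isogenic control strain grown at permissive 25 °C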
# Mdm2-MdmX inh: human Mdm2/MdmX binding inhibition | O15151+Q00987 | inhibition, % at 8 µM | AID 485346 | SaOS-2 split-luciferase Mdm2/MdmX complementation, luminescence | 330,000 compounds, 3% hits;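 active = inhibition of at least 50% at 8 µM in the primary screen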
# Target sequence (O15151 whole entry, looked up): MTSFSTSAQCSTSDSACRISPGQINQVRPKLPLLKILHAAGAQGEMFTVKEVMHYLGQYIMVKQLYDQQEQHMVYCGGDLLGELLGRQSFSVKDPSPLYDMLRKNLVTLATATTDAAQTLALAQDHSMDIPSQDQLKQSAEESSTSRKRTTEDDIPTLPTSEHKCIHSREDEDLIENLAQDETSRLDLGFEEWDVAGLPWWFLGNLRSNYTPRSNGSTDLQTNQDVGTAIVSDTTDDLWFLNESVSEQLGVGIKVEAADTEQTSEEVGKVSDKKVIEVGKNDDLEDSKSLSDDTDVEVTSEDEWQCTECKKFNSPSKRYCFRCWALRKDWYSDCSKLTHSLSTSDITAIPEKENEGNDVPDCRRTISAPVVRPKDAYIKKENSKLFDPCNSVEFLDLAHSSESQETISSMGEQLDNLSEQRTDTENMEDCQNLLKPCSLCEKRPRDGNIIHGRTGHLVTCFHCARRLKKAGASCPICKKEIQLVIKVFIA
# Target sequence (Q00987 whole entry, looked up): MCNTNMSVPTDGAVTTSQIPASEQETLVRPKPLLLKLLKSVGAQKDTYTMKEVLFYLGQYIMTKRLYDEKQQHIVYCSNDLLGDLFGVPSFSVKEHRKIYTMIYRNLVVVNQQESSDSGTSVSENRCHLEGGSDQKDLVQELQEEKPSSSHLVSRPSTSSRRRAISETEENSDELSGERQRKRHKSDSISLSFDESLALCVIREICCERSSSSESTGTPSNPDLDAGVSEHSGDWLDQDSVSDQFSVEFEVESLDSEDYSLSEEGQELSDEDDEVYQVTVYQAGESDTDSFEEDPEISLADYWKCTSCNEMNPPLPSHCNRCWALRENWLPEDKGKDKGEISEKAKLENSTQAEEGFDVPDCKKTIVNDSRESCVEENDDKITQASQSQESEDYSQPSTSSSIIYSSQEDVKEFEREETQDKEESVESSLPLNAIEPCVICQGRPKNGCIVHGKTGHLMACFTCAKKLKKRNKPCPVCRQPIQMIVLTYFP
# tim10-1 inh: growth inhibitors of tim10-1 mutant yeast; S. cerevisiae tim10-1 ts strain growth, BacTiter-Glo, 24 h; inhibition, % at 20 µM; 330,000 compounds, 2.2% hits; AID 463190;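 active = inhibition of at least 40%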;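 note: mutant grown at 25 °C; 0% = DMSO wells with yeast and 100% = wells holding no yeast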
# MPTP block: blocks calcium-induced mitochondrial swelling; isolated mouse mitochondria, Ca2+ swelling absorbance, 30 min; 360,000 compounds, 1.4% hits; inhibition, % at 10 µM; AID 602449;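 active = inhibition of 50% or more, scaled per plate between neutral and stimulator controls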;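 note: 0% = DMSO wells given calcium and 100% = 1 mM EGTA wells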
# Rh123 counter: Rhodamine 123 counter-screen of mitochondrial pore hits. inhibition, % at 10 µM. shares compounds with MPTP block. AID 624504. 5,000 compounds, 78% hits. isolated mitochondria, membrane potential, Rhodamine 123 fluorescence; in the data active = inhibition above about 22%;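 note: 0% = DMSO vehicle and 100% = positive control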
# MPTP abs DR: dose response confirmation of mitochondrial permeability transition pore inhibitors; shares compounds with MPTP block; isolated mitochondria swelling, absorbance; IC50, µM; 780 compounds, 58% hits; AID 651561; in the data active = IC50 below about 20 µM
# MPTP counter DR: counter-screen for mitochondrial permeability transition pore inhibitors, dose response; shares compounds with MPTP block; 780 compounds, 49% hits; IC50, µM; isolated mitochondria counterscreen, fluorescence read-out; in the data active = IC50 below about 80 µM
# Starred values were filed as active, the others as inactive; i = inactive; x = not tested or not shown. Hits are enriched below; roughly 6.3% of the tested compounds scored in any of these assays.
SMILES,tim23-1 inh,TIM10 inh,Mdm2-MdmX inh,tim10-1 inh,MPTP block,Rh123 counter,others
Cc1ccc2ccccc2c1C(O)c1ncc(-c2ccc(C(F)(F)F)cc2)[nH]1 (configuration not stated),x,x,x,x,4,x,
CC(C)(C)c1ccc(C(=O)NC(=S)NNC(=O)c2cccs2)cc1,x,x,x,x,92*,29*,
COc1ccc(NC(=S)NC(NC(=O)c2cccc(C)c2)C(Cl)(Cl)Cl)c([N+](=O)[O-])c1 (configuration not stated),5,7,-2,16,71*,64*,
Cc1nn(C2CCS(=O)(=O)C2)c(C)c1CN(C)C(=O)c1ccc(F)cc1 (configuration not stated),x,x,x,x,0,x,
CC(C)C1C(=O)N(Cc2cn(Cc3ccco3)nn2)CCS(=O)(=O)N1Cc1ccc(-c2ccc(Cl)c(Cl)c2)cc1 (configuration not stated),x,x,x,x,-2,x,
S=C(Nc1ccc(Cl)cc1)Nc1cccc2cnccc12,36,20,11,26,102*,93*,
Cc1ccc(C)c(NC(=S)NNC(=O)c2csc3c2CCCC3)c1,19,15,-25,37,-3,x,
O=[N+]([O-])c1cc([N+](=O)[O-])c2cccnc2c1Oc1ccccc1O,x,x,x,x,70*,80*,
C=CCOC(=O)C1=C(C)NC(SCC(=O)Nc2ccccc2)=C(C#N)C1c1ccco1 (configuration not stated),7,6,13,10,64*,68*,
O=C(COc1ccc(-c2ccccc2)cc1)Nc1cccnc1,23,9,-5,-22,87*,102*,
COc1ccc(NC(=O)c2ccc(OC(=S)N(C)c3ccc(OC)cc3)cc2)cc1,10,-4,25,13,0,x,
COc1ccc(N2C(=O)CC(N3CCC(O)(c4ccc(Br)cc4)CC3)C2=O)cc1 (configuration not stated),5,-4,-2,25,4,x,
COc1ccccc1CNc1nc(NCc2cccs2)nc2ccsc12,x,x,x,x,78*,93*,
Cc1nc(N2CCCCC2)c2c(C)c(C(=O)Nc3cccc(C(F)(F)F)c3)sc2n1,14,-4,30,25,84*,49*,
COc1cccc(/C=C/C(=C2/C(=O)N(c3ccccc3)N=C2C)c2ccccc2)c1OC,32,30,13,22,-3,x,
CCCCc1c(C)c(C#N)c2[nH]c3ccccc3n2c1=O,15,10,35,19,83*,96*,
Cc1cc(Cl)ccc1NC(=S)NCc1ccccc1Cl,44,36,19,39,93*,84*,
Cc1ccc(S(=O)(=O)N(C)C[C@@H]2OCc3cn(nn3)CCCC(=O)N([C@H](C)CO)C[C@H]2C)cc1,x,x,x,x,0,x,
CCCCn1c(=N)n(CC(O)COc2ccccc2)c2ccccc21 (configuration not stated),0,-1,49,1,76*,3,MPTP abs DR=13*;MPTP counter DR=36*
CC(=O)Nc1cc(-c2cccnc2)cn2c(-c3cccc(C(F)(F)F)c3)cnc12,x,x,x,x,-1,x,
COc1ccc(Cl)cc1C1=NOC2(CCC2)C(=O)N1Cc1cccc(C#N)c1,x,x,x,x,-1,x,
Cc1ccc2nc(SCC(=O)Nc3ccc(C(N)=O)cc3)[nH]c2c1,-11,-11,9,-4,2,x,
O=C(CCC(=O)NNC(=O)Nc1cccc(Cl)c1)NCc1ccccc1,3,-15,-23,6,1,x,
Cc1ccc(NC(=O)Nc2ccc(Cl)cc2)c(Br)c1,6,5,-15,5,102*,92*,
CCCc1nc2c(C)cc(Br)cn2c1Cc1ccccc1C(F)(F)F,x,x,x,x,-1,x,
SMILES,tim23-1 inh,TIM10 inh,Mdm2-MdmX inh,tim10-1 inh,MPTP block,Rh123 counter,others
Cc1cc(Cl)ccc1OCC(=O)Nc1nc(-c2cccnc2)cs1,-10,-4,37,-8,2,x,
CC(C)c1ccc(N=c2c([N+](=O)[O-])nn(-c3ccc4c(c3)OCCO4)n2O)cc1,30,24,5,22,15,x,
CCCCNC(=O)c1c(O)c2cccc3c2n(c1=O)CCC3,-11,-6,8,-23,3,x,
O=C(C[C@@H]1C[C@H]2c3cc(NC(=O)c4cccnc4)ccc3O[C@H]2[C@H](CO)O1)NCc1ccc(Oc2ccccc2)cc1,x,x,x,x,-1,x,
CCCCN(C(=O)c1cccc(S(=O)(=O)N(CC)c2ccccc2)c1)c1c(N)n(CC(C)C)c(=O)[nH]c1=O,x,x,x,x,-1,x,
CCCS(=O)(=O)NC(=O)C1(C)CCCN(C(=O)c2ccc(OC)cc2OC)C1 (configuration not stated),x,x,x,x,0,x,
COC(=O)c1cc(Cl)c(NC(=O)/C=C/c2ccc(Cl)cc2Cl)cc1OC,-20,-8,-4,11,83*,3,MPTP abs DR=i;MPTP counter DR=4.4*
COC(=O)c1scc(C#N)c1N/N=C(\C#N)S(=O)(=O)c1ccc(Cl)cc1,8,1,41,2,67*,84*,
Cc1cccc(NC(=O)c2nc[nH]c2C(=O)N[C@H](C)CO)c1,x,x,x,x,0,x,
CN(Cc1cn(C)nc1-c1ccc(Oc2ccccc2)cc1)Cc1cnc2ccccn12,33,18,23,15,69*,57*,
O=[N+]([O-])c1ccc(O)c(/C=N/Nc2ccccc2Cl)c1,14,3,42,19,94*,91*,
COc1ccc(C2=Nc3ccccc3C2(O)CCN2C(=O)c3ccccc3C2=O)cc1 (configuration not stated),x,x,x,x,3,x,
O=C(NC(Cc1ccccc1)c1nc2ccccc2[nH]1)c1cccc([N+](=O)[O-])c1 (configuration not stated),4,-16,5,3,65*,65*,
CCOC(=O)Cc1csc(NC(=O)Nc2cccc(Cl)c2)n1,5,26,7,19,73*,86*,
O=C(c1ccc(-c2ccccc2)c(F)c1)C1CCCN(C(=O)c2cncs2)C1 (configuration not stated),-170,-29,-13,-117,52*,52*,
N=c1sccn1CC(=O)Nc1cccc(Oc2ccccc2)c1,8,18,13,20,92*,-1,MPTP abs DR=4.9*;MPTP counter DR=>80
COc1ccc(NC(=O)Cn2c(C)cc(=O)c3ccccc32)cc1,6,15,35,12,61*,41*,
O=C(NC(NC(=S)Nc1ccc(Cl)cc1)C(Cl)(Cl)Cl)c1ccco1 (configuration not stated),3,3,26,8,96*,84*,
O=C(COc1ccccc1)Nc1nc(-c2ccncc2)cs1,32,15,36,25,0,x,
COc1ccc(OC)c(N/C(=N/c2nc(C)cc(C)n2)NC(C)=O)c1,18,5,-3,-15,1,x,
CC1Oc2ccccc2C=C1/C=N/NC(=O)c1ccccc1O (configuration not stated),1,7,-62,-8,90*,72*,

# Source: PubChem BioAssay (Sanford-Burnham Center for Chemical Genomics)
